{
  "source": "PubChem BioAssay (NCI)",
  "note": "This is part of a sample that, as a whole, favours compounds with a hit. Of some 83,000 tested, about 20% had one in any assay.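 48-hour exposure, single concentration, 96-well plates; percent growth endpoint where 0 means no net growth. Active: below 10.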 Unmarked numbers belong to inactive results. Active and inactive are the calls of the source.",
  "data": [
    {"tested_on": "SK-MEL-5 melanoma", "assay": "NCI-60 one-dose screen, 48 h (100 = growth as untreated, 0 = no growth, -100 = all killed)", "details": "10 µM unless noted", "protocol": "Growth inhibition of the SK-MEL-5 human tumor cell line is measured as a screen for anti-cancer activity. Cells are grown in 96 well plates and exposed to the test compound for 48 hours. Compounds are tested at a single concentration, which is 10^-5 M for most compounds. The reported endpoint is percent growth (GI% or GIPRCNT), where numbers from 0 - 100% represent growth inhibition, and numbers from -100% - 0 represent cell death. For example, a value of 40 represents 60% growth inhibition. A value of 0 means no net growth occurred over the course of the experiment. A value of -40 indicates 40% of cells at the beginning of the experiment died by the end of the experiment. A value of -100 means all cells are dead at the end of the experiment.\nNCI-60 Human Tumor Cell Lines Screen was performed using the standard one-dose NCI protocol, which is described in more detail at https://dtp.cancer.gov/discovery_development/nci-60/default.htm.\nCompounds with GIPRCNT values below 10 were considered active. Activity score was based on GIPRCNT using the following formula: […]\nScore is 0 for GIPRCNT values of 100 or above, 50 for GIPRCNT values of 0, and 100 for GIPRCNT values of -100.", "values": [
      {"smiles": "Cc1nc(-c2cc3ccccc3oc2=O)ccc1C(=O)/C=C/c1ccc(Cl)c(Cl)c1", "growth": "105%"},
      {"smiles": "N#Cc1c(-c2ccc(Cl)cc2)nc(SCc2ccc([N+](=O)[O-])cc2)nc1N1CCNCC1", "growth": "43.6%"},
      {"smiles": "CC(C)(C)Nc1nc2c(OCCc3ccccc3)cccn2c1-c1ccc(O)cc1", "growth": "50.6%"},
      {"smiles": "CC(=O)Oc1ccccc1C(=O)Nc1ccc(C(=O)/C=C/c2cccs2)cc1", "growth": "101%"},
      {"smiles": "COc1cc2nc(-c3ccc(C)cc3)cc(OCCCNCC3CCCO3)c2cc1OC", "note": "(stereo not given)", "growth": "77.7%"},
      {"smiles": "CN1CCN(Cc2ccc(NC(=O)c3cncc(C#Cc4cnc5[nH]ncc5c4)c3)cc2C(F)(F)F)CC1", "growth": "43.4%"},
      {"smiles": "C/C(=N/NC(N)=S)c1ccc(Nc2nc(SCC(C)C)nc(-c3ccc(F)cc3)c2C#N)cc1", "growth": "37.3%"},
      {"smiles": "Cn1cc(-c2cc(N)n3nc(-c4cn(C)c5ccc(F)cc45)cc3n2)c2cc(F)ccc21", "growth": "104%"},
      {"smiles": "O=C(N/N=C/c1ccc[nH]1)c1[nH]c2ccc(Br)cc2c1-c1ccccc1", "growth": "-34.3% (active)"},
      {"smiles": "CCCCCCNC(=O)Oc1ccc(/C(=C(/C)c2ccccc2)c2ccc(OCCN3CCCCCC3)cc2)cc1", "growth": "20.1%"},
      {"smiles": "C=C1CC[C@H]2[C@@](C)(CCC3OC(c4ccc(OCc5cn(C6CC(OC(C)=O)C(OC(C)=O)C(COC(C)=O)O6)nn5)cc4)OC[C@]32C)[C@@H]1/C=C/C1=CCOC1=O", "note": "(stereo not given in full)", "growth": "0.123% (active)"},
      {"smiles": "Cc1cccc(/C=C/c2nn3c(-c4ccco4)nnc3s2)c1", "growth": "92%"},
      {"smiles": "CCCC(=O)NC(c1ccc(N(CC)CC)cc1)c1cc(C)c2cccnc2c1O", "note": "(stereo not given)", "growth": "-19.8% (active)"},
      {"smiles": "COC(=O)C(Cc1ccccc1)NS(=O)(=O)/N=C1\\NC(=O)NC1=C(Cl)Cl", "note": "(stereo not given)", "growth": "98.1%"},
      {"smiles": "COc1ccc(/C=N/NC(=O)c2[nH]c3ccc(Br)cc3c2-c2ccccc2)s1", "growth": "-24.4% (active)"},
      {"smiles": "COc1ccc(/C=C/C(=O)c2ccc(NC(=O)CSc3nnc(-c4ccc5nc(-c6ccc(Cl)cc6)[nH]c5c4)o3)cc2)cc1", "growth": "89.7%"},
      {"smiles": "CN(C)CCCOc1c2ccc(Cl)cc2nc2c1oc1ccc(Cl)cc12", "growth": "-19.3% (active)"},
      {"smiles": "CC(C)Sc1nc(Nc2ccc(S(N)(=O)=O)cc2)c(C#N)c(-c2ccc(F)cc2)n1", "growth": "54.3%"},
      {"smiles": "O=C(CCN1C(=O)/C(=C/c2ccccc2F)SC1=S)N1CCOCC1", "growth": "96.9%"},
      {"smiles": "Cn1c(SCC(=O)Nc2ccc(-c3nc4ccc([N+](=O)[O-])cc4[nH]3)cc2)nc2ccccc2c1=O", "growth": "84.8%"},
      {"smiles": "C=CCn1c(SCC(=O)c2ccccc2)nnc1-c1c[nH]c2ccccc12", "growth": "96.6%"},
      {"smiles": "O=C(NNc1nc2cc(F)ccc2n2c(CN3CC4(COC4)C3)ccc12)c1cnccn1", "growth": "-20.3% (active)"},
      {"smiles": "CS(=O)(=O)c1ccc(-c2nc3ccccn3c2/C=N/Nc2nc(-c3ccc(Br)cc3)cs2)cc1", "growth": "96.5%"},
      {"smiles": "O=C1c2c(c3c4cc(Br)ccc4[nH]c3c3ccc4ccccc4c23)C(=O)N1CCO", "growth": "100%"},
      {"smiles": "COc1ccc(-c2nc3ccc(-c4nnc(SCC(=O)Nc5ccc(C(=O)/C=C/c6ccc(Cl)cc6)cc5)o4)cc3[nH]2)cc1OC", "growth": "97.6%"},
      {"smiles": "COc1cc(/C=C/C(=O)c2cc(OC)c(OC)c(OC)c2)ccc1OCc1ccc(F)cc1", "growth": "58.7%"},
      {"smiles": "COc1cc(/C=C/C(=O)c2ccc(C(F)(F)F)cc2)ccc1Oc1nc(NCCO)nc(N2CCOCC2)n1", "growth": "94%"},
      {"smiles": "O=C(CSc1nc2sc3c(c2c(=O)n1-c1ccc(Cl)cc1)CCCC3)NNC(=O)Nc1ccc(Cl)c(C(F)(F)F)c1", "growth": "34.7%"},
      {"smiles": "[Cl][Ru].c1ccc(-c2cc(-c3ccccn3)nc(-c3ccccn3)c2)cc1.c1ccc(-c2ccnc3c2ccc2c(-c4ccccc4)ccnc23)cc1", "growth": "-94.9% (active)"},
      {"smiles": "C=CCn1c(SCC(=O)c2ccc(Br)cc2)nnc1-c1c[nH]c2ccccc12", "growth": "95.9%"},
      {"smiles": "Cc1c(Nc2nnc(SCC(=O)Nc3sc4c(c3C#N)CCCC4)s2)c(=O)n(-c2ccccc2)n1C", "growth": "102%"},
      {"smiles": "Clc1ccc2c(OCCCN3CCOCC3)c3oc4ccccc4c3nc2c1", "growth": "42.7%"},
      {"smiles": "COc1ccc(-c2cc(C(=O)N=Nc3c(O)[nH]c4ccccc34)c3ccccc3n2)cc1OC", "growth": "97.3%"},
      {"smiles": "C#Cc1nc(C2=C(C)C(O)/C(=N/O)C2)cs1", "note": "(stereo not given)", "growth": "94.9%"},
      {"smiles": "COc1ccc([C@@H]2c3[nH]c4ccccc4c3CC3C(=O)N(C4CCN(Cc5c(F)cccc5F)CC4)CC(=O)N32)c(OC)c1", "note": "(stereo not given in full)", "growth": "-9.17% [5.26 µM] (active)"},
      {"smiles": "Cn1ccnc1C(=O)/C=C/c1ccc(NC(=O)Nc2ccc(F)cc2)cc1", "growth": "77.8%"},
      {"smiles": "[Cl][Ru].c1ccc(-c2cccc(-c3ccccn3)n2)nc1.c1ccc(-c2ccnc3c2ccc2c(-c4ccccc4)ccnc23)cc1", "growth": "73.1%"},
      {"smiles": "COc1ccc(-c2nc3ccc(-c4nnc(SCC(=O)Nc5ccc(C(=O)/C=C/c6ccccc6)cc5)o4)cc3[nH]2)cc1OC", "growth": "95.5%"},
      {"smiles": "COc1cc(/C=C/C(=O)c2cc(OC)c(OC)c(OC)c2)ccc1Oc1nc(NCCO)nc(N2CCOCC2)n1", "growth": "3.03% (active)"},
      {"smiles": "C#Cc1nc(C2=C(C)C(=O)/C(=N/OC(C)=O)C2)cs1", "growth": "97.3%"}
    ]}
  ]
}
